This is one part of a sample in which hits are shown more often than they occur.
B2AR arrestin ag = beta-arrestin recruitment by human beta2-adrenergic receptor ligands | HTLA Tango cells, beta-arrestin recruitment, luciferase luminescence, 18 h | AID 1347077 | 44,000 tested, under 10 active | Potency, µM (series often up to 46.1 µM), hits mostly activators;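 also: potency is read from the fitted curve at half-maximal effect; 0% = DMSO and full agonism = EC100 isoproterenol or metaproterenol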
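Tango cell line, 1% FBS DMEM; cpd titration up to 46 microM; 18 hr, 37 degrees C, 5% CO2. Luciferin/ATP substrate mix added, 15 min RT, luminescence. %Activity, CRC fitting, curve-class categorization.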
PTAP-TSG101 blk = TSG101-PTAP interaction inhibition, HIV-1 budding; AID 1347069; Q99816; Fluorescence polarization, FITC-PTAP peptide/Tsg101, 20 min; Potency, µM (series often up to 115 µM), hits mostly inhibitors; 44,000 tested, under 10 active; also: potency is read from the fitted curve at half-maximal effect; 0% is about no effect
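Fluorescence polarization binding of Tsg101 binding domain (10 uM final) to FITC-labeled PTAP-motif peptide (50 nM final) in HEPES pH 7.5/NaCl/Tween 20/EDTA/TCEP buffer; 20 min at r.t. Actives by curve class, <25 µM, efficacy <60% inhibition.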
HTT-AS promoter = HTT-AS promoter activation; Potency, µM (top dose mostly 57.5 µM), for the others: at the top dose activity change, positive = activation, most hits filed as activators; AID 1508624; HEK293 HTT-AS promoter firefly luciferase reporter, 24 h; response scale: percent change from vehicle, -100% = no light; actives 0.24% (n = 48,000); also: potency is read from the fitted curve at half-maximal effect; nearly all actives have a fitted effect of over 55% in size
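Firefly luciferase readout (Dual-Glo, 10 min RT) after 24 h, 37 °C compound exposure (final up to 57.5 uM) of HEK293 reporter cells cultured 24 h beforehand; PTC124 at 50 uM final as control inhibitor; activity scaled vehicle 0%, zero RLU -100%.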
GALK inh = GALK (human) enzyme inhibition | AID 1347072 | Potency, µM (doses to about 57.5 µM), for inactives: top-dose activity, negative = inhibition, most hits filed as inhibitors | recombinant GALK, Kinase-Glo ATP luminescence, 1 h | P51570 | 44,000 tested, under 10 active;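 also: plate controls were full GALK reaction for no effect and reaction lacking GALK for full effect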
Target sequence (P51570 whole entry, looked up): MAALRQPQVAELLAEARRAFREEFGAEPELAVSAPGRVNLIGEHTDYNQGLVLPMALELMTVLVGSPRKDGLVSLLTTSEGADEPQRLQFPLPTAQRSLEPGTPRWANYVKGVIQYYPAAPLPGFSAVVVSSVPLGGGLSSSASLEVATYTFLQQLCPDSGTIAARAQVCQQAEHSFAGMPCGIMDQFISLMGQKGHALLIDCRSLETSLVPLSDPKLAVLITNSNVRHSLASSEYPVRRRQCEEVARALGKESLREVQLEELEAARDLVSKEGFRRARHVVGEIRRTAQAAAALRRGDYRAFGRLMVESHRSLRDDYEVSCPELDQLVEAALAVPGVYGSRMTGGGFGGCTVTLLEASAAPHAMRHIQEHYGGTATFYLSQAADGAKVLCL
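Luminescent ATP-depletion readout (Kinase-Glo Plus) after 1 h room-temperature incubation of human GALK (5 nM) with galactose 100 µM and ATP 35 µM, pH 8.0 HEPES/Mg2+ buffer; compounds tested in qHTS format.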
NTMT1 inh = NTMT1 methyltransferase inhibition. Q9BV86. NTMT1 MTase-Glo SAH luminescence, purified enzyme. Potency, µM (series often up to 114 µM), for the others: at the highest dose activity change, negative = inhibition, usual class: inhibitors. actives 2.5% (n = 59,000). AID 1645870;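 also: potency is read from the fitted curve at half-maximal effect; plate controls were DMSO vehicle for no effect and no enzyme for full effect; nearly all actives have a fitted effect of over 65% in size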
Target sequence (Q9BV86 whole entry, looked up): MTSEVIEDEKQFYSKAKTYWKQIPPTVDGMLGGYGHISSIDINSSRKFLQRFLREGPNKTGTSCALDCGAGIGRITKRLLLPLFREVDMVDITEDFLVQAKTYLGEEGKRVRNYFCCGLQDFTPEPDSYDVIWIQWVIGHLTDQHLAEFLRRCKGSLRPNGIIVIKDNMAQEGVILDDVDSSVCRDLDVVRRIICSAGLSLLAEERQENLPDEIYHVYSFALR
HTT prom inh = inhibitors of huntingtin promoter activity. HEK293 HTT promoter firefly luciferase reporter, 24 h. Potency, µM (titrated, usually from 57.5 µM), inactives show at the highest dose activity change, negative = inhibition, actives largely listed as inhibitors. actives 0.93% (n = 48,000). AID 1508623; also: potency is read from the fitted curve at half-maximal effect; nearly all actives have a fitted effect of over 50% in size
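HEK293 cells carrying firefly luciferase reporters were seeded at 2,500 per well in Opti-MEM and cultured for 24 h. They were then treated with compounds at up to 57.5 uM final for 24 h at 37 degrees C before Dual-Glo luminescence readout.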
NNMT inh = blocks human NNMT methyltransferase; shares compounds with NTMT1 inh; NNMT MTase-Glo luminescence, SAH detection; Potency, µM (doses to about 57.1 µM), inactives show at the top dose activity, negative = inhibition, most hits filed as inhibitors; actives 10% (n = 120)
An asterisk follows results filed as active; i = inactive; ? = inconclusive; nt = not tested or not shown; ! = a repeat was not active; [ ] = remark or other dose. Calls follow the shape of the dose curve; as a rule, active = well fitted curve in the direction sought with a large enough effect; inconclusive = small, poorly fitted or top-dose-only effect, or another doubt; inactive = no such curve, though single readings can be large; an effect the other way counts as inactive or inconclusive.

SMILES | B2AR arrestin ag | PTAP-TSG101 blk | HTT-AS promoter | GALK inh | NTMT1 inh | HTT prom inh | others
COC(=O)[C@@]12OC[C@]34[C@H]([C@@H](O)[C@@H]1O)[C@@]1(C)CC(=O)C(O)=C(C)[C@@H]1C[C@H]3OC(=O)[C@H](OC(=O)/C=C(\C)C(C)C)[C@@H]24 | nt | nt | nt | nt | 17% | nt
COc1cc(C)[nH]c(=O)c1CNC(=O)c1c(C)n([C@H](C)C2CCN(CC(F)(F)F)CC2)c2ccccc12 | nt | nt | nt | nt | -2% | nt
Oc1ccc([C@H]2CNCc3c2ccc(O)c3O)cc1O | nt | nt | -8% | nt | 2.8µM* | 0%
Nc1ccccc1C(=O)O | nt | nt | -4% | nt | 13%[57.5 µM] | 1%
Cc1nnc(NC(=O)c2cccn(Cc3cccc(Cl)c3)c2=O)s1 | i | i | 1% | -1% | -9% | 27%
N#Cc1ccc(NC(=O)Nc2nnc(-c3ccncc3)s2)cc1Cl | nt | nt | nt | nt | -9% | nt
CN(C)C(=S)SSC(=S)N(C)C | nt | nt | -43% | nt | 7.9µM* | -28%
O=C1C(I)=CC(=C(c2cc(I)c(O)c(I)c2)c2ccccc2C(=O)O)C=C1I | nt | nt | -24% | nt | 14µM* | -4%
CCOc1ccc(NC(=O)c2cccn(Cc3cccc(Cl)c3)c2=O)cc1 | i | i | -34% | 2% | 8% | 16µM*
Cc1sc2c(c1C)C(c1ccc(Cl)cc1)=NC(CC(=O)OC(C)(C)C)c1nnc(C)n1-2 (stereo unspecified) | nt | nt | nt | nt | 8%[57.5 µM] | nt
C=C[C@H]1CN2CCC1C[C@@H]2[C@@H](O)c1ccnc2ccccc12 (stereo partly specified) | nt | nt | nt | nt | 10% | nt
CC1CCCC(O)CC(=O)Cc2cc(O)cc(O)c2C(=O)O1 (stereo unspecified) | nt | nt | nt | nt | -15%[29.8 µM] | nt
Cc1ccc(-n2c(/C=C\c3ccc(F)c(F)c3)nc3ccccc3c2=O)c(C)c1 | i | i | -32% | 4% | 4% | 7.1µM*
N#Cc1cn([C@@H]2O[C@H](CO)[C@H](O)[C@@H]2O)c2ncnc(N)c12 | nt | nt | nt | nt | 8.9µM* | nt
CCOc1ccc(Oc2ccc(OCc3cc(F)ccc3F)cc2)c(N)c1 | nt | nt | nt | nt | 0%[57.5 µM] | nt
C=C1CC[C@H]2[C@@H](/C=C(\C)C(=O)[C@@]3(OC(C)=O)C[C@H](C)[C@H](OC(=O)c4ccccc4)[C@@H]3[C@H]1OC(C)=O)C2(C)C | nt | nt | nt | nt | 19%[29.8 µM] | nt
Cc1cc(SCc2sc(-c3ccc(C(F)(F)F)c(F)c3)nc2C)ccc1OCC(=O)O | nt | nt | ? | nt | 71µM*! | 17%
CCOc1ccc(CN(CCc2ccc3c(c2)OCO3)Cc2cccc(OC)c2)cc1 | i | i | -28% | -2% | 2% | -29%
COc1ccc2c(c1)/C(=C/c1cnc[nH]1)C(=O)N2 | nt | nt | nt | nt | 40µM* | nt
N#Cc1cc2c(nc1SCC(=O)Nc1ccc(OC(F)(F)F)cc1)C1CCN2CC1 | i | i | -51% | -3% | 6% | 28µM*
COC1CC(OC2CCC3(C=O)C(CCC4C3CCC3(C)C(C5=CC(=O)OC5)CCC43O)C2)OC(C)C1OC1OC(CO)C(O)C(O)C1O (stereo unspecified) | nt | nt | nt | nt | -9%[12.6 µM] | nt
CCCCCCCCCCCCCCCC[N+](C)(C)C | nt | nt | -36% | nt | 25µM* | ?
C[C@H](N)[C@H](O)c1ccc(O)c(O)c1 | nt | nt | -5% | nt | 20µM* | -6%
COc1cc(O)c2c(c1)CCC[C@@H](O)[C@H](O)C(=O)/C=C\C[C@H](C)OC2=O | nt | nt | nt | nt | 10µM* | nt
CC1(C)CC[C@]2(NC(=O)C(C)(F)F)CC[C@]3(C)[C@H](C(=O)C=C4[C@@]5(C)C=C(C#N)C(=O)C(C)(C)[C@@H]5CC[C@]43C)[C@@H]2C1 | nt | nt | nt | nt | -5% | nt
SMILES | B2AR arrestin ag | PTAP-TSG101 blk | HTT-AS promoter | GALK inh | NTMT1 inh | HTT prom inh | others
O=C(CBr)Nc1ccc(Cl)cc1C(=O)c1ccccc1F | nt | nt | -12% | nt | 14µM* | -5%
Cc1cc(C)c(OP(=O)(OCc2c(-c3ccccc3)no[n+]2[O-])Oc2c(C)cc(C)cc2C)c(C)c1 | nt | nt | nt | nt | -5% | nt
CCOC(=O)c1ccc(NC(=O)CSc2nc3c(cc2C#N)N2CCC3CC2)cc1 | i | i | -20% | 9% | -8% | -27%
N#CC(OC1OC(COC2OC(CO)C(O)C(O)C2O)C(O)C(O)C1O)c1ccccc1 (stereo unspecified) | nt | nt | nt | nt | 16%[29.8 µM] | nt
C[C@H]1CCC[C@H](O)CCC/C=C/c2cc(O)cc(O)c2C(=O)O1 | nt | nt | nt | nt | 1.4µM* | nt | NNMT inh=3.5µM*
Cc1[nH]ncc1-c1cc2nc([C@@H]3CC4CCN3CC4)[nH]c(=O)c2s1 | nt | nt | nt | nt | 12% | nt
CCCCCCCCCC(CC)c1ccc(S(=O)(=O)O)cc1 (stereo unspecified) | nt | nt | -17%[116 µM] | nt | 10µM* | 12%[116 µM]
COP(=S)(OC)SCN1C(=O)c2ccccc2C1=O | nt | nt | -26% | nt | 28µM* | -8%
CCOc1ccc(CN(CCc2ccc3c(c2)OCO3)Cc2cccc(Br)c2)cc1 | i | i | -12% | 1% | 8.9µM* | 0%
COc1ccc(NC(=O)c2cccn(Cc3ccc(Cl)cc3)c2=O)c(OC)c1 | i | i | -50% | 0% | -20% | 13µM*
Cc1[nH]c2ccc(Cl)cc2c1CCN(C)C | nt | nt | nt | nt | -12%[57.5 µM] | nt

Assay outcomes: PubChem, National Center for Advancing Translational Sciences (NCATS)
